The subject of test [1] is Hepatitis C virus NS3 helicase. Briefly: HCV NS3 helicase inhibitors, primary screen, biochemical, fluorescence polarization, LOPAC1280 library (AID 687035; in the data active = inhibition above about 37%). The conditions noted are these: Purified HCV NS3 helicase, Cy5-dT15 ssDNA binding fluorescence polarization; stronger effect = higher value; concentration not given here. For orientation: Fluorescence polarisation rises when a labelled molecule tumbles more slowly, as on binding a larger partner.

Test [2] in a line: Cy5 fluorescence quenching or enhancement artefacts, artefact control for HCV NS3 helicase inhibitor project, biochemical, LOPAC1280 (AID 687037; call rule not given here). The conditions noted are these: Cy5-DNA-NS3h complex fluorescence interference counterscreen.
Test [3] can be described thus: differential killing of epithelial or mesenchymal cells, primary screen, imaging, PC-3E GFP, TEM4-18 mCherry, co-culture (AID 1345086;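 active = compounds killing one labelled cell type while sparing the other, by normalised counts and ratio limits, not self-fluorescent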;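 as to all read-outs here: cells exposed to compound for 72 h before imaging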;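 as to red/green cell ratio (normalised): normalised mesenchymal count divided by normalised epithelial count so high means epithelial killing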). The conditions noted are these: imaging cell counts, at 1 µM; for red/green cell ratio (normalised): actives lie on both sides, counts scaled to control wells, 1 = unselective.
Test [4] is described as follows: sensitizers of A549 cells to miR-34 induction, primary screen, imaging, A549 dox-inducible miR-34, nuclei and caspase counts (AID 1347080). Conditions: A549 miR-34 inducible, Hoechst nuclei count, 48 h.
Test [5] can be described thus: phospholipid biosynthesis inhibitors in animal cells, primary screen, cell-based, LOPAC library, screen 4 (AID 1347384; call rule not given here). The conditions noted are these: phospholipid biosynthesis inhibition screen, at 10 µM.
Test [6] addresses Mitogen-activated protein kinase 7 (Homo sapiens) (UniProt Q13164). Briefly: ERK5 transactivation activators in reporter cells, primary screen, cell-based, HTS (AID 1508626;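 active = luciferase signal above three times the same-plate solvent-only control wells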;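 also: luciferase driven by Gal4-ERK5 fusion binding five Gal4 sites before minimal TATA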). Conditions: HeLa Gal4-ERK5 transactivation, 18 h, at 5 µM, stronger effect = higher value.
Test [7] can be described thus: viability rescue of complex I mutant cybrids, primary screen, cell-based, galactose medium, ATP luminescence (AID 1645843;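 active = z-score of at least 1.8 in each of two replicates, scored against plate mean and spread of sample wells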;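 also: positive z means more ATP and so rescue of galactose-driven cybrid death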). Conditions: complex I mutant cybrid cells, 72 h, stronger effect = higher value.
Test [8] is described as follows: survival rescue of mitochondrial mutant cells in low glucose, primary screen, MELAS cybrids, Rieske KO mouse fibroblasts, CellTiter-Glo (AID 1508586;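 active = mean z-score across replicates of 1.96 or higher in either the MELAS or the Rieske mutant cell line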;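 also: z relative to plate mean and SD of compound and empty wells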). (In ATP-based viability assays light output follows the ATP content of the culture.)
The target in test [9] is NAD(+) hydrolase SARM1 (Homo sapiens) (UniProt Q6SZW1). Description: SARM1 TIR NADase inhibitors, cell lysate, NAD-Glo luminescence (AID 1508614;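 active = compound whose remaining NAD level is above about 45 nM, limit read from the data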;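 also: higher remaining NAD means stronger inhibition of SARM1 NADase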). The conditions noted are these: SAM-TIR HEK293T lysate NADase, at 1 µM, stronger effect = higher value.
Sequence of NAD(+) hydrolase SARM1 (Homo sapiens) (Q6SZW1 whole entry, looked up): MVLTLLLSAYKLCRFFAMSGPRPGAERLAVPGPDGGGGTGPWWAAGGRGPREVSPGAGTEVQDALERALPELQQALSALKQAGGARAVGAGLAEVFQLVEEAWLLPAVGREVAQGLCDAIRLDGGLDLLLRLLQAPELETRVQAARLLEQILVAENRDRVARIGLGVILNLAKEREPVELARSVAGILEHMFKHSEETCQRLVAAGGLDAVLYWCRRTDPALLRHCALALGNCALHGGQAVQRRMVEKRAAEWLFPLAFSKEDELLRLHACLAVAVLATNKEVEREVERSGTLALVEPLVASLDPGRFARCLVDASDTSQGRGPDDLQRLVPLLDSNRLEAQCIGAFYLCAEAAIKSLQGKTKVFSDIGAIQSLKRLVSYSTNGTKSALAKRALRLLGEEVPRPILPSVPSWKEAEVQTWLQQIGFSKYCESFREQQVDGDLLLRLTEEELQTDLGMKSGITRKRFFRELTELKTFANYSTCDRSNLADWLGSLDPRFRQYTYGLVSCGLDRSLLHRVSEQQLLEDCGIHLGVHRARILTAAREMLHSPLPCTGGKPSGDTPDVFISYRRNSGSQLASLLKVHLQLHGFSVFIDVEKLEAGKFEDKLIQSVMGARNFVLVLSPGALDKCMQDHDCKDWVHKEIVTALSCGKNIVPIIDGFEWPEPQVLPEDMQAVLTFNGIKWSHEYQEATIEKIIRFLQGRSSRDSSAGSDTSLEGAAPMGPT
Test [10] is described as follows: liver-stage malaria parasite growth inhibition, primary screen, cell-based, HepG2, luciferase luminescence, HepG2 viability (AID 624349; in the data active = parasite load remaining mostly below about 12%, no sharp cut-off; inactive = mostly above about 10%;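 also: 100% = mean of DMSO negative control wells on the same plate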). The conditions noted are these: P. berghei liver stage in HepG2, luciferase luminescence, concentration not given here; parasite load remaining: stronger effect = lower value; viability: measured here: HepG2 viability without parasites.
Setting [11] is: measured here: epithelial PC-3E GFP cell survival.
The mark [12] stands for this setting: measured here: mesenchymal TEM4-18 mCherry cell survival.
Where [13] appears, read: stronger effect = lower value, cell number ratio, induced over uninduced.
Setting [14] is: measured here: relative caspase fold change +Dox/-Dox.
Setting [15] is: measured here: total cells with miR-34 induction, stronger effect = lower value.
Where [16] appears, read: measured here: total cells without miR-34 induction.
Where [17] appears, read: MELAS cybrid survival, CellTiter-Glo 48 h, stronger effect = higher value.
Setting [18] is: Rieske KO mouse fibroblast survival, CellTiter-Glo 72 h.

This note sets out measurements from PubChem BioAssay.

In general, inhibition refers to the change of the read-out against control, counted positive when it falls. Broadly, the viability is a per cent measure of how many cells are alive, often set against a control.

The structures appear in SMILES notation. Where “and” joins values, the source holds several entries; their conditions need not be identical. Equal entries are not always repeated. Calls of active or inactive are those of the source.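 The calls were made as follows, unless noted: active = compounds whose cell count with miR-34 switched on is under 0.7 times the count with it off; inactive = the rest.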

Sequence of Mitogen-activated protein kinase 7 (Homo sapiens) (Q13164 whole entry, looked up, the tested form may be a part): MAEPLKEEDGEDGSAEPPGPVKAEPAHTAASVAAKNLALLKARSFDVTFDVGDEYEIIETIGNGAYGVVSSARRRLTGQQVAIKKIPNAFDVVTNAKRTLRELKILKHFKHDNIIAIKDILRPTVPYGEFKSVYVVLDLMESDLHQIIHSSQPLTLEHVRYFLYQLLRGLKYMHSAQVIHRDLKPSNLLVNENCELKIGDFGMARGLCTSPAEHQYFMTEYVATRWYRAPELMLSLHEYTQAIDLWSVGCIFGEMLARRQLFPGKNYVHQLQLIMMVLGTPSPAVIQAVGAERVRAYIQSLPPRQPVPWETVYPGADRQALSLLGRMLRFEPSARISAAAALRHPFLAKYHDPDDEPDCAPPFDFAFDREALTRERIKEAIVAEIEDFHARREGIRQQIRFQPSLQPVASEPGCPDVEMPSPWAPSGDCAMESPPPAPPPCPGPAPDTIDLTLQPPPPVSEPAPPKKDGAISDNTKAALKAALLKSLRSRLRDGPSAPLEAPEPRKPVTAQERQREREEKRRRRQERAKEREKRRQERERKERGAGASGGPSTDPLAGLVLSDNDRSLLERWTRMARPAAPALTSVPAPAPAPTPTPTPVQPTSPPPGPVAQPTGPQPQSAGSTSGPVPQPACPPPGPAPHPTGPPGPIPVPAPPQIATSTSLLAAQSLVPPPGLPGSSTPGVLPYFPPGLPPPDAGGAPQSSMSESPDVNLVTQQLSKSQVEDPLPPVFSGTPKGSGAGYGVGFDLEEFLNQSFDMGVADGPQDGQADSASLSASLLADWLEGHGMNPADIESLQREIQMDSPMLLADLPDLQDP

As to `O=C(O)C1=CC(=C(c2ccc(O)c(C(=O)O)c2)c2ccc(O)c(C(=O)O)c2)C=CC1=O`, the inhibition in [1] is 96% (active). The fluorescence ratio (interference) in test [2] is 1 (inactive). Besides, in test [3], the red/green cell ratio (normalised) was 1.1 (inactive). The normalised cell number is 1.19 in test [3] (setting [11]) and 1.31 in test [3] (setting [12]). For the same compound, the figures for the fold change in test [4] (setting [13]) and in [4] (setting [14]) were 1.06 (inactive) and 1.49, respectively. For the same compound, the cell count was 8760 in test [4] (setting [15]) and 8290 in test [4] (setting [16]). In addition, the compound was called inactive in test [5]. Further, the luciferase signal in test [6] is 12 AU (inactive). Besides, the z-score in test [7] is 5.43 (active).

As for `CC1CC(OC(=O)C(O)c2ccccc2)CC(C)(C)C1` (centres undefined), the red/green cell ratio (normalised) in [3] was 1 (inactive). The normalised cell number in test [3] (setting [11]) and in test [3] (setting [12]) was 1.03 throughout. Moreover, the fold change in test [4] (setting [13]) is 0.925 (inactive) and 0.927 (inactive); in test [4] (setting [14]), 0.697 and 0.603. The cell count in [4] (setting [15]) is 7310 and 7360; in test [4] (setting [16]) it was 7900 and 7940. The values for the z-score in test [8] (setting [17]) and in test [8] (setting [18]) were -0.227 (inactive) and -0.184, respectively. Also, in test [9], the remaining NAD is 10 nM (inactive).

For the compound `COc1cccc2c1C(=O)c1c(O)c3c(c(O)c1C2=O)C[C@@](O)(C(=O)CO)C[C@@H]3OC1C[C@H](N)[C@H](O)[C@H](C)O1` (some centres undefined), the parasite load remaining in test [10] is 18.8% (inactive). For the same compound, in test [10], the viability was 53.1%. Moreover, the red/green cell ratio (normalised) in test [3] is 2.27 (inactive). In addition, the figures for the normalised cell number in [3] (setting [11]) and in [3] (setting [12]) were 0.17 and 0.39, respectively. In addition, the fold change in test [4] (setting [13]) is 0.907 (inactive); in test [4] (setting [14]), 1.04. For the same compound, the cell count in [4] (setting [15]) is 1130; in [4] (setting [16]), 1250.

In the case of `NCCCNCCCCNCCCN`, the inhibition in test [1] was -1% (inactive). For the same compound, the fluorescence ratio (interference) in test [2] is 1 (inactive). Besides, in [3], the red/green cell ratio (normalised) was 1.05 (inactive). In addition, the normalised cell number in test [3] (setting [11]) was found to be 0.96; in test [3] (setting [12]) it was 1. The figures for the fold change in test [4] (setting [13]) and in [4] (setting [14]) were 0.928 (inactive) and 0.993, respectively. Further, the values for the cell count in test [4] (setting [15]) and in test [4] (setting [16]) were 10300 and 11100, respectively. In addition, the call in test [5] was inactive. In addition, in test [7], the z-score was -0.2 (inactive).

As to `Cc1cc(-n2c(=O)[nH]c(=O)n(C)c2=O)ccc1Oc1ccc(SC(F)(F)F)cc1`, in test [10], the parasite load remaining is 24.3% (inactive). The compound further came in with a viability in [10] of 72%. For the same compound, the red/green cell ratio (normalised) in test [3] was 0.98 (inactive). In addition, the normalised cell number in [3] (setting [11]) amounted to 1.07; in [3] (setting [12]) it was 1.05. The fold change was 0.875 (inactive) and 0.912 (inactive) in test [4] (setting [13]); 1.01 and 1.07 in [4] (setting [14]). Moreover, the cell count in test [4] (setting [15]) is 7860 and 10300; in test [4] (setting [16]) it was 8980 and 11300. Moreover, the z-score in [8] (setting [17]) is -0.0992 (inactive) and -0.247 (inactive) and 0.135 (inactive); in [8] (setting [18]) it was -0.203 and -0.144 and -0.234; in [7], 0.65 (inactive). Further, the remaining NAD in test [9] is 10 nM (inactive). Also, the luciferase signal in [6] is 136 AU (inactive).

For the compound `CC1(C)C2CCC1(CS(=O)(=O)O)C(=O)/C2=C\c1ccc(/C=C2\C(=O)C3(CS(=O)(=O)O)CCC2C3(C)C)cc1`, the red/green cell ratio (normalised) in test [3] is 0.78 (inactive). Further, the normalised cell number in test [3] (setting [11]) stood at 1.44; in [3] (setting [12]), 1.12. Moreover, the fold change in [4] (setting [13]) was 0.905 (inactive); in [4] (setting [14]), 1.03. The cell count is 8090 in [4] (setting [15]) and 8940 in test [4] (setting [16]).

Consider `CC1(C)S[C@@H]2[C@H](NC(=O)COc3ccccc3)C(=O)N2[C@H]1C(=O)O`, for which the parasite load remaining in test [10] is 89.7% (inactive) and 64.4% (inactive) and 28.3% (inactive). For the same compound, the viability in test [10] was 71.1% and 91.3% and 70.5%. Moreover, in test [3], the red/green cell ratio (normalised) was 1.2 (inactive). In addition, the values for the normalised cell number in [3] (setting [11]) and in test [3] (setting [12]) were 0.81 and 0.98, respectively. Also, the fold change was 0.943 (inactive) and 0.879 (inactive) in test [4] (setting [13]); 0.921 and 0.998 in test [4] (setting [14]). Moreover, the cell count in test [4] (setting [15]) is 11800 and 10100; in [4] (setting [16]), 12500 and 11500. Further, the z-score in test [8] (setting [17]) is 0.0944 (inactive); in test [8] (setting [18]), 0.173; in test [7], 0.895 (inactive). The remaining NAD in [9] was 10 nM (inactive). In addition, in test [6], the luciferase signal is 64 AU (inactive).

`O=C(O)c1ccccc1Nc1ccccc1`: the inhibition in [1] is 0% (inactive). Moreover, the fluorescence ratio (interference) in test [2] is 0.9 (inactive). The red/green cell ratio (normalised) in test [3] is 0.96 (inactive). Also, the normalised cell number in test [3] (setting [11]) was 1.09; in test [3] (setting [12]) it was 1.05. Also, the fold change was 1.06 (inactive) and 0.981 (inactive) in test [4] (setting [13]); 2.67 and 0.812 in test [4] (setting [14]). For the same compound, the cell count in test [4] (setting [15]) is 10300 and 5440; in [4] (setting [16]), 9720 and 5550. In addition, in test [5], the compound was called inactive. For the same compound, the luciferase signal in test [6] was 24 AU (inactive). Besides, the z-score in [7] was 2.06 (active).
